Most compounds without a hit are left out; they make up all but 2.4% or so of the library.
CHRM1 antagonist: blocks human M1 muscarinic receptor; AID 588852; CHO-K1 hM1, Fluo-8 calcium fluorescence, ACh EC80 antagonist; inhibition, % at 3 µM; 360,000 compounds, 1.3% hits;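 active = percent inhibition above its own plate's cutoff, namely the mean of that plate's compound wells plus 3 SD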;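 also: peak over basal fluorescence ratio during 140 s after agonist addition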
Target sequence (P11229 whole entry, looked up): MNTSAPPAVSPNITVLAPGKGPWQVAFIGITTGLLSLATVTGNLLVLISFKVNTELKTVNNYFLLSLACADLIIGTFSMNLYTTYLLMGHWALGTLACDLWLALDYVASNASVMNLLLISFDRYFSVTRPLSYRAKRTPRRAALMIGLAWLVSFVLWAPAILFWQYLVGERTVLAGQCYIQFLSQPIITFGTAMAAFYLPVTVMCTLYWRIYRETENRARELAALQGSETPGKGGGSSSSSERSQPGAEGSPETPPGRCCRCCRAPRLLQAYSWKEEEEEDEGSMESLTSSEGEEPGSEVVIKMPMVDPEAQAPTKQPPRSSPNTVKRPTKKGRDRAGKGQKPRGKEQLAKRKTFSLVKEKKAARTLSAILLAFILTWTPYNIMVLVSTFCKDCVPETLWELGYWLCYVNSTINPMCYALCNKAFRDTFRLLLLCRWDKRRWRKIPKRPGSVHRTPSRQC
M1 PAM: human CHRM1 positive allosteric modulation; CHO-K1 hM1, Fluo-8 calcium fluorescence, ACh EC20; 0% = ACh EC20, 100% = maximal ACh; 360,000 compounds, 0.088% hits; P11229; activation, % at 3 µM; AID 588819; in the data active = activation above about 19%, passing the limit was not always enough
M1 ag parental: M1 agonist counterscreen hit in parental CHO-K1 cells | Fluo-8 calcium fluorescence; scaled to maximal ATP response, vehicle zero | activation, % at 3 µM | 360,000 compounds, 0.48% hits | AID 602248; in the data active = activation above about 15%;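 also: untransfected CHO-K1 host cells lacking M1 receptor as counterscreen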
CHO-K1 Ca antag: M1 antagonist counterscreen hit in parental CHO-K1 cells. ATP-induced calcium, Fluo-8 fluorescence. inhibition, % at 3 µM. 360,000 compounds, 0.6% hits;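 active = inhibition above a per-plate cutoff, the plate's mean sample inhibition plus 3 SD, cut at about 24% in these data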
M1 ag: agonists of human M1 muscarinic receptor | CHO-K1 hM1, Fluo-8 calcium fluorescence, agonist mode; 0% DMSO, 100% acetylcholine EC100 | P11229 | 360,000 compounds, 0.33% hits | AID 588814 | activation, % at 3 µM;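 active = activation above the run's mean compound activation plus 3 SD, cut at about 16% in these data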;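 also: peak over basal fluorescence ratio within a 140 s kinetic read after compound addition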
M1 PAM parental: M1 PAM counterscreen hit in parental CHO-K1 cells; ATP EC20, Fluo-8 calcium fluorescence; 0% at ATP EC20, 100% at ATP max; activation, % at 3 µM; 360,000 compounds, 0.02% hits; AID 602247;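 active = activation above the run cutoff, the mean activation of all test compounds plus 3 SD, cut at about 40% in these data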;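 also: peak over basal fluorescence ratio in a 140 s read after ATP addition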
A number is an active result; – = inactive; · = no result shown.

SMILES	CHRM1 antagonist	M1 PAM	M1 ag parental	CHO-K1 Ca antag	M1 ag	M1 PAM parental
COC(=O)c1ccc(NC(=O)C[n+]2ccccc2)cc1	–	–	–	–	–	–
COC(=O)CCCn1cc(CN2CC(N3CCN(CCN(C)C)CC3)CS2(=O)=O)nn1 (stereo not given)	·	·	–	–	·	–
Cc1ccc(-c2ccc(/C=C3\SC(N4CCOCC4)=NC3=O)o2)cc1	–	–	–	–	–	–
O=C1Nc2ccc(Cl)cc2C(=O)C1(F)c1ccccc1 (stereo not given)	–	–	17.2	–	–	–
O=c1oc2ccccc2c(Nc2cccc3cccnc23)c1[N+](=O)[O-]	–	–	–	–	–	–
CN(CC(=O)Nc1ccc(F)cc1)C(=O)COC(=O)c1ccc(-c2ccccc2)cc1	–	–	–	–	–	–
CC(C)CC(NC(=O)C(NC(=O)C1OC2OC(C)(C)OC2C2OC(C)(C)OC12)C(C)C)C(=O)O (stereo not given)	–	–	–	–	–	–
CCOC(=O)COc1nc(-c2ccc(Cl)cc2)cc(-c2ccco2)c1C#N	–	–	–	–	–	–
COc1ccccc1C(CNC(=O)C1COc2ccccc2O1)N1CCCC1 (stereo not given)	77	–	–	–	–	–
O=C(COc1ccc(Br)cc1)NNC(=O)Cc1ccc(S(=O)(=O)N2CCOCC2)s1	–	–	–	–	–	–
O=C(Nc1nnc(S(=O)(=O)N2CCCCCC2)s1)c1ccccc1F	30.6	–	–	–	–	–
COc1cccc(Oc2coc3c(CN4CCOCC4)c(O)ccc3c2=O)c1	–	–	–	27.7	–	–
CC(=O)OCCCN(C)CC/C=C1/c2ccccc2CSc2ccccc21	74	–	–	–	–	–
Cc1csc2c(N3CCN(C(=O)c4ccc(C(C)(C)C)cc4)CC3)ncnc12	–	–	–	–	–	–
Cc1ccc(S(=O)(=O)NC(=O)C2(C)CCN2C(=O)Cc2ccc(Cl)cc2Cl)nc1 (stereo not given)	–	–	–	–	–	–
CCNc1nc(NC(C)C)nc(NC(C)(C)C)n1	33	–	–	–	–	–
O=C(CC1SC(=Nc2ccccc2)N(CCCO)C1=O)Nc1ccc(Cl)cc1 (stereo not given)	30	–	–	–	–	–
CCC(C)NC(=O)c1c(N)n(/N=C/c2ccccn2)c2nc3ccccc3nc12 (stereo not given)	–	–	–	–	–	–
Cc1ccc(CNC(=S)Nc2cc(C(=O)O)ccc2C)cc1	–	–	–	31	–	–
Cn1c(=O)c2c(nc(Oc3ccccc3Br)n2C)n(C)c1=O	–	–	–	–	–	–
COc1ccc(OC)c2sc(N3CCN(c4ccccc4)CC3)nc12	–	–	–	27.6	–	–
CCN(CC#CCC(O)(c1ccccc1)C1CCCC1)C(C)C (stereo not given)	99	–	–	–	–	–
O=C(CN1C(=O)c2ccccc2S1(=O)=O)NCc1ccc(F)cc1	–	–	–	62.6	–	–
NC(CSC(c1ccccc1)(c1ccccc1)c1ccccc1)C(=O)O (stereo not given)	40	–	–	–	–	–
C/C(=N/NC(=O)CN(c1ccccc1)S(=O)(=O)c1ccccc1)c1ccccc1O	–	–	–	–	–	–
SMILES	CHRM1 antagonist	M1 PAM	M1 ag parental	CHO-K1 Ca antag	M1 ag	M1 PAM parental
CC(Sc1nc(N)cc(=O)[nH]1)C(=O)Nc1cccc(Cl)c1 (stereo not given)	–	–	–	–	–	–
O=C(c1ccc(Cl)cc1)C(CN1CCCC1)c1ccccc1 (stereo not given)	38.4	–	–	–	–	–
C[C@H]1CN([C@@H](C)CO)C(=O)CCCn2cc(nn2)CO[C@@H]1CN(C)C(=O)Nc1ccccc1C(F)(F)F	–	–	–	–	–	–
CCOC(=O)C1CCCN(c2nc3c(C)cccn3c(=O)c2/C=C(\C#N)C(=O)NCc2ccco2)C1 (stereo not given)	76.1	–	–	–	62.5	–
CC1(c2ccccc2)NC(=O)N(CC(=O)Nc2ccccc2N2CCCCC2)C1=O (stereo not given)	–	–	–	–	22.3	–
Cc1ccc(S(=O)(=O)N2CCC(c3nnc(SCCN4CCCC4)n3C)CC2)cc1	26	–	–	–	–	–
Cc1csc(NC(=O)Cc2ccc(Cl)cc2)n1	–	–	–	–	–	–
O=C(CC12CC3CC(CC(C3)C1)C2)NC(=S)Nc1ccc(CN2CCOCC2)cc1	–	–	–	–	–	–
